This is a sample that favours compounds with a hit; in the whole collection about 5.7% have one here.
GLP1R cytotox – cytotoxic in the GLP-1 receptor inverse agonist counter-screen. HEK293 cAMP-luciferase reporter cells, luminescence, 24 h. 0.13% of 410,000 active. AID 624418. Potency, µM (titrated, usually from 38.3 µM), for the others: top-dose activity change, negative = inhibition, hits mostly inhibitors;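 further: loss of luciferase light is scored as toxicity; potency means the concentration at half of the fitted maximal effect; on the % scale 0 is the no-effect control and ±100 the full control effect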
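1536-well qHTS counterscreen of the MLSMR; 200 cells/uL, 12 h pre-incubation, 23 nL cpd, 24 h at 37 deg C 5% CO2, luciferase detection reagent, 12 min RT, luminescence. Inhibition = undesired.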
GLP1R inv ag – acts as inverse agonist at human GLP-1 receptor. P43220. HEK293 GLP-1R CRE-luciferase, luminescence, 24 h; GLP-1R form is constitutively active. AID 624417. Potency, µM (titrated, usually from 38.3 µM), without a hit: at the highest dose activity change, negative = inhibition, hits mostly inhibitors. 1.6% of 410,000 active; further: potency means the concentration at half of the fitted maximal effect; on the % scale 0 is the no-effect control and ±100 the full control effect; nearly all actives have a fitted effect of over 55% in size
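Inverse agonists were sought by their lowering of basal cAMP reporter luciferase output in HEK293 cells stably carrying constitutively active human GLP-1R, after 24 h compound treatment.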
D3 ag – D3 dopamine receptor (human) agonism. 0.58% of 410,000 active. P35462. D3R DiscoveRx beta-arrestin cells, luminescence, 90 min. max activation, %; in the data active means max activation above about 30%; further: 0% is about no effect
Target sequence (P35462 whole entry, looked up): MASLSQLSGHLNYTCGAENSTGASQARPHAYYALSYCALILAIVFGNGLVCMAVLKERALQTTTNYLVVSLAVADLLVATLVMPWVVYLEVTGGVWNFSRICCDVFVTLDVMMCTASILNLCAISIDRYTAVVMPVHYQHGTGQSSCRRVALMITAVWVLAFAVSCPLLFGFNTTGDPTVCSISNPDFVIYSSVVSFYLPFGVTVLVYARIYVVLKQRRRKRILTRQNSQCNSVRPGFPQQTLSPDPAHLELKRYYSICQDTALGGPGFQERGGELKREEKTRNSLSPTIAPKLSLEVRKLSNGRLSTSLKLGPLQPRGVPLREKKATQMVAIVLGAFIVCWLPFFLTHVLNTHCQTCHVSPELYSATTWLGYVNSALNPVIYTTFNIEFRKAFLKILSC
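Agonist mode: compounds and dopamine controls were applied to plated cells for 90 min at 37 degrees C after an overnight attachment at 1500 cells/well. Luminescent read-out followed 30 - 60 minutes at room temperature with DiscoveRx detection reagent.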
DRD3 antagonist – blocks the human D3 dopamine receptor; P35462; D3R cells, DiscoveRx beta-arrestin luminescence, antagonist mode; stronger effect = lower value; max response, negative = inhibition, %; 2.5% of 360,000 active; AID 652054; in the data active means max response below about -50%; inconclusive means no clear call, values can overlap the other calls; further: on the % scale 0 is the no-effect control and ±100 the full control effect
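Cells expressing the human receptor were seeded at 1500 cells/well, incubated overnight at 37 degrees C in 5% CO2, then exposed to library compounds with dopamine controls for 90 minutes at 37 degrees C before luminescent detection.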
GLP1R ag – activates the human GLP-1 receptor; 0.007% of 380,000 active; Potency, µM (titrated, usually from 45.6 µM), without a hit: top-dose activation, hits mostly activators; P43220; HEK293 GLP-1R CRE-luciferase, luminescence, 4-6 h; cells express a hypersensitive GLP-1R form; further: potency means the concentration at half of the fitted maximal effect; % of control where 0% means no effect
ClpP mod – qHTS Assay for Activators of ClpP. purified B. subtilis ClpP, FRET peptide cleavage, 20 min. ATP-dependent Clp protease proteolytic subunit (Bacillus subtilis (strain 168)), P80244. 1.9% of 340,000 active. Potency, µM (series often up to 57.5 µM), for the others: at the highest dose activity change, negative = active; active means well fitted falling curve with a large enough effect; inconclusive means small, poorly fitted or top-dose-only effect; inactive means no such curve, though single readings can be large or run the other way; further: potency means the concentration at half of the fitted maximal effect; the source files actives as falling curves though it sought activators and does not explain the sign; nearly all actives have a fitted effect of over 65% in size
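FRET quenching reversal measured ClpP activation: 10 microg/mL B. subtilis ClpP at pH 8 with the FRET-FV decapeptide, read at 430 nm after 320 nm excitation. The 20-min minus 0-min signal was scaled between DMSO/no-enzyme wells and ADEP (5.8 microM final).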
* = called active by the depositor; i = inactive; ? = inconclusive; . = no result given; [ ] = remark or other dose. Unless noted, the call rests on the fitted dose curve; in most records, active means well fitted curve in the direction sought with a large enough effect; inconclusive means small, poorly fitted or top-dose-only effect, or another doubt; inactive means no such curve, though single readings can be large; an effect the other way counts as inactive or inconclusive.

SMILES	GLP1R cytotox	GLP1R inv ag	D3 ag	DRD3 antagonist	GLP1R ag	ClpP mod
O=C1C(Cl)=C(NCCCO)C(=O)c2ccccc21	-9%	?	-2	-25	-22%	-2%
CC(C)(C)S(=O)N1Cc2cc(CO)ccc2[C@@H]1CCO (stereo partly drawn)	-7%	10%	20	14	-4%	1%
CCCCc1c(C)nn(-c2nnc3c4ccccc4n(CC)c3n2)c1C	10µM*	10µM*	-1	8	-3%	1%
CN(Cc1ccccc1N1CCCC1)C(=O)c1cc2cc(Cl)ccc2o1	2%	?	-2	-5	7%	-6%
Clc1ccc(CNCCC2=CCCCC2)cc1	5%	0%	-53	-71*	0%	0%
CCCCNC(=O)C1(C)CCN1C(=O)c1cc(OC)ccc1Br (stereo not drawn)	-8%	-1%	-6	0	4%	2%
CCOC(=O)/C(=C/c1ccc(OC(F)F)cc1)C1=Nn2c(nnc2-c2ccc(Cl)cc2)SC1	?	?	-17	-62*	12%	.
CC(NC(=O)NC(=O)c1ccc(Cl)cc1)c1ccccc1 (stereo not drawn)	-44%	?	-14	?	-8%	-2%
O=[N+]([O-])c1cc(C(F)(F)F)ccc1NC1CCN(Cc2ccccc2)C1 (stereo not drawn)	17%	6%	-28	-74*	2%	0%
COc1cccc(C(=O)NC2CC3CCCC(C2)N3Cc2ccc(F)cc2)c1 (stereo not drawn)	-11%	-10%	-12	-107*	7%	-4%
COc1ccc(-c2nc(CCl)cs2)cc1OC	9%	106%	-2	0	24%	.
CCCc1nc(N2CCCC2)c(C#N)c2c1CCCC2	0%	-25%	-1	-11	0%	32µM*
CCCCCc1nc2c(C#N)c(-c3ccc(Cl)cc3)ccn2n1	21%	?	-2	-4	-1%	28µM*
CCS(=O)(=O)N1CCc2cc(C(=O)Nc3cc(OC)c(Cl)cc3OC)ccc21	0%	-11%	1	.	.	?
COc1ccc(CC(=O)NC2CC(=O)N(c3cccc(F)c3)C2)cc1 (stereo not drawn)	1%	2%	5	.	.	0%
O=C(NC1CCCC1)c1ccc2c(c1)N(Cc1ccccc1)CCS2	-5%	17%	5	12	-4%	4%
CCN1CCN(CCCNC(=O)c2ccc3c(c2)NC(=O)/C(=C\c2cccc(C)c2)S3)CC1	?	7.1µM*	-1	-5	0%	2%
CC(=O)NC[C@@H]1CN(c2ccc(N3CCOCC3)c(F)c2)C(=O)O1	.	.	.	.	-5%	.
FC(F)(F)c1cccc(NC(=S)N2CCN(c3ccccn3)CC2)c1	-19%	?	6	-106*	5%	.
CC[N+]1(CC(=O)c2ccc(Br)cc2)CCCCC1	.	.	.	.	.	1%
CN(C)CCCN1c2ccccc2Sc2ccc(C(F)(F)F)cc21	?	?	-86	-97*	-6%	2%
COc1cc(N(C)C)c(OC)cc1/C=C1\Cc2ccccc2C1=O	.	.	.	.	.	-5%
COC(=O)c1c(-c2ccc(Cl)cc2)noc1N1CCN(c2ccc(C(C)=O)cc2)CC1	2%	3%	4	.	.	0%
CC(C(=O)N1CCCCC1)n1ncn2cccc2c1=O (stereo not drawn)	-11%	1%	5	34	-17%	28µM*
